Screening results from PubChem.
An excerpt weighted towards active compounds, which were near 2.5% of everything screened.
Exocytosis inh = lytic granule exocytosis inhibition; actives 0.66% (n = 360,000); inhibition, % at 10 µM; TALL-104 LAMP-1 surface exposure, flow cytometry; cells stimulated with thapsigargin and PMA;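 active = inhibition above about 55%, limit read from the data; inconclusive = no clear call, values can overlap the other calls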
rCAG binder = molecules binding r(CAG) RNA repeats; r(CAG) RNA repeat, TO-PRO-1 dye displacement fluorescence; actives 1.3% (n = 370,000); AID 651821; inhibition, % at 3 µM;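 active = inhibition above the plate cutoff, the mean of all test compounds on that plate plus 3 SD, cut at about 35% in these data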;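 note: 0% = DMSO alone and 100% = 100 µM mitoxantrone as full dye displacement; higher means more dye released from RNA so lower well fluorescence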
ABCB6 inh MLPCN = blocks the human ABCB6 transporter; K562-ABCB6 porphyrin accumulation, flow cytometry, 1 h; active compounds read low; AID 602162; fluorescence ratio to DMSO, % at 10 µM; Q9NP58; actives 0.19% (n = 360,000);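 active = fluorescence ratio to DMSO below 75%, the collection mean minus 3 SD; inconclusive = too few cells collected in the well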;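 note: signal is porphyrin accumulated inside mitochondria; 100% equals median channel fluorescence of DMSO control wells; lower ratio means ABCB6 inhibition with less porphyrin fluorescence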
Target sequence (Q9NP58 whole entry, looked up): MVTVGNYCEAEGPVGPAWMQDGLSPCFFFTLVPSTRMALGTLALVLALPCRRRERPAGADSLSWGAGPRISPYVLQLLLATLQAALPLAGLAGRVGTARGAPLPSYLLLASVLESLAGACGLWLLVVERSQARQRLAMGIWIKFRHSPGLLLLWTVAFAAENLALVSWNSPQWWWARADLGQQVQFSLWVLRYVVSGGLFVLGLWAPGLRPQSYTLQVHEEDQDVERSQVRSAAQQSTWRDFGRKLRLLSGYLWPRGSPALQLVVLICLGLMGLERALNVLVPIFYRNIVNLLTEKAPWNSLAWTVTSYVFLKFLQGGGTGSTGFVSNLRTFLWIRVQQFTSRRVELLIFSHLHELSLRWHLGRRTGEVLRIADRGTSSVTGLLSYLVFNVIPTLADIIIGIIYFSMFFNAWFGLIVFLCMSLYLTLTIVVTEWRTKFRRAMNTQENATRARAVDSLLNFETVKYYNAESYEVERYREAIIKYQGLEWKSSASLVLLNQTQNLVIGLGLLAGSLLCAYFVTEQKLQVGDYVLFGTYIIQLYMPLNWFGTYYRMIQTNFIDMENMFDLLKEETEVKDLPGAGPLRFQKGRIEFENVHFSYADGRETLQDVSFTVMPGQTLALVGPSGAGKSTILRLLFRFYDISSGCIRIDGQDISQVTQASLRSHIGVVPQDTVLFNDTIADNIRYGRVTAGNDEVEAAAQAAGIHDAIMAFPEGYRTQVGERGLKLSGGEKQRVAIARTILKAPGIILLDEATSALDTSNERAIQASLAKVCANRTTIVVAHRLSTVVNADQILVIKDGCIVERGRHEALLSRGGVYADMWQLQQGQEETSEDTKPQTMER
PG9 Ab binder = PG9 antibody binding by small molecule; TR-FRET gp120-PG9 antibody binding; inhibition, % at 6.7 µM; actives 0.43% (n = 360,000); in the data active = inhibition above about 8.5%
rCAG bind conf = r(CAG) RNA repeat binding, confirmation; shares compounds with rCAG binder; TO-PRO-1 dye displacement fluorescence; inhibition, % at 3 µM; actives 70% (n = 4,300);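 active = inhibition above a per-plate cutoff, the mean inhibition of sample wells plus 3 SD, cut at about 35% in these data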;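 note: loss of TO-PRO-1 fluorescence as compound displaces dye from 1x1 AA loop RNA; 0% = DMSO only wells and 100% = 100 µM mitoxantrone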
dCAG dye counter = disrupts DNA CAG TO-PRO-1 complex, flagging rCAG hits; shares compounds with rCAG binder; d(CAG) DNA oligo TO-PRO-1 dye displacement, fluorescence; inhibition, % at 3 µM; actives 94% (n = 4,300);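 active = inhibition above its plate's cutoff, the mean test-well inhibition plus 3 SD, cut at about 4.8% in these data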;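 note: 0% = DNA dye mix with DMSO and 100% = 100 µM mitoxantrone; hits displace the dye from DNA and so lower well fluorescence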
DNA CAG DR = DNA CAG dye complex inhibition, dose response counter-screen. AID 686960. shares compounds with rCAG binder. actives 20% (n = 250). DNA CAG/GTC duplex TO-PRO-1 dye displacement fluorescence. IC50, µM; in the data active = IC50 below about 10 µM
The depositor's hits bear a star; u = inconclusive; x = no result shown.

SMILES	Exocytosis inh	rCAG binder	ABCB6 inh MLPCN	PG9 Ab binder	rCAG bind conf	dCAG dye counter	others
Cc1cc(C)nc(SCc2ccc(C(=O)N/N=C3\CCCC(=O)C3)cc2)n1	1	3	104	2	x	x
COc1ccc(-c2nnc(SCC(=O)Nc3ccc(S(=O)(=O)Nc4cc(C)nc(C)n4)cc3)n2-c2ccc(OC)cc2)cc1	x	49*	x	x	44*	15*
Cc1[nH]c2ccccc2c1N=Nc1ccccc1C(=O)O	-1	53*	99	-7	19	5.7*
N#CCC(=O)N/N=C/c1ccc(OCC(=O)Nc2ccc(F)cc2)cc1	0	10	100	-5	x	x
COc1ccc(-c2csc(NC(=O)c3ccccc3Br)c2C(=O)O)cc1	18	55*	96	5	36*	10*
COc1cc(/C=C2/SC(=S)N(c3c(C)n(C)n(-c4ccccc4)c3=O)C2=O)ccc1O	4	7	121	-8	x	x
O=C1NN(c2ccccc2)C(=O)/C1=C\c1cccn1-c1ccc(Cl)c([N+](=O)[O-])c1	-3	26	106	-1	x	x
O=C(O)CC(C(=O)O)N1C(=O)/C(=C/c2ccc(-c3nc4ccccc4s3)o2)SC1=S (stereo unspecified)	3	62*	111	-6	54*	19*
CCOC(=O)N1CCN(C(=O)CNC(=O)c2nn(-c3ccc(OC)c(OC)c3)c(=O)c3ccccc23)CC1	-9	1	90	-2	x	x
N#Cc1ccsc1NC(=O)C1CCN(C(=O)c2ccc(Cl)cc2)CC1	-2	-2	101	-3	x	x
CC(=O)NC1CCCCN(C)C1=O (stereo unspecified)	x	2	x	0	x	x
Cc1ccc(-c2cc(C(=O)Nc3ccc(S(=O)(=O)Nc4ncccn4)cc3)[nH]n2)c(O)c1C	2	61*	104	0	53*	19*
COCCN=c1scc(-c2cccs2)n1/N=C/c1ccc(O)c(O)c1O	2	48*	84	-3	62*	30*	DNA CAG DR=9.2*
COc1ccc(S(=O)(=O)N2CCN(C(=O)CCNC(=O)c3ccccc3Cl)CC2)cc1	0	-2	101	-3	x	x
CCCCOc1cccc(C(=O)NC(=S)Nc2ccc(Cl)c(C(=O)O)c2)c1	13	44*	100	1	49*	9.4*	DNA CAG DR=>30
Cc1ccc(Cl)cc1NC(=O)c1cc(NC(=O)CCCC(=O)O)ccc1N1CCCCC1	14	51*	96	-1	56*	18*
Cc1nc(-c2ccc(S(=O)(=O)Nc3ccc(Br)cc3Cl)s2)cs1	3	74*	97	-1	66*	27*
CCOc1cc(/C=C(\CC(=O)O)c2nc3ccccc3s2)ccc1OC	3	18	102	0	x	x
Cc1nc(NS(=O)(=O)c2ccccc2)sc1NC(=O)Nc1ccc(Cl)cc1	1	49*	98	0	38*	15*
Cc1cc([N+](=O)[O-])ccc1NC(=O)CN1C2CCC1CC(NC(=O)NC13CC4CC(CC(C4)C1)C3)C2 (stereo unspecified)	4	6	90	-1	x	x
COc1ccc(-c2cc(=Nc3c(C)n(C)n(-c4ccccc4)c3=O)c3ccccc3o2)cc1	-2	-8	100	0	x	x
CC(=O)O[C@H]1CC[C@@]2(C)C(=CC[C@H]3[C@@H]4CC[C@H](C(C)=O)[C@@]4(C)CC[C@@H]32)C1	0	2	100	1	x	x
Cc1ccc(NC(=O)CSc2nc(O)cc(=O)n2-c2ccc(C)cc2)cc1	1	42*	87	0	17	6.3*
CCOc1ccc(NS(=O)(=O)c2ccc(Cl)c(N=Nc3c(O)[nH]c(=S)[nH]c3=O)c2)cc1Br	-5	93*	95	-2	93*	66*
CCOC(=O)CCCCC(=O)c1[nH]c(=O)[nH]c1CSCCO	1	-2	100	-1	x	x
SMILES	Exocytosis inh	rCAG binder	ABCB6 inh MLPCN	PG9 Ab binder	rCAG bind conf	dCAG dye counter	others
O=C1CS(=O)(=O)N(Cc2cccc(F)c2)c2ccc(Br)cc21	-6	52*	113	-1	27	14*
COc1ccccc1OCC(=O)N/N=C/C=C/c1ccc([N+](=O)[O-])o1	0	36*	117	-5	34	17*
O=c1[nH][nH]c2cc(=O)n(-c3cccc(C(F)(F)F)c3)nc12	0	59*	98	-5	48*	17*
O=C(O)CC(C(=O)O)N1C(=O)/C(=C/C=C/c2ccco2)SC1=S (stereo unspecified)	-2	34	96	-3	x	x
CCN=C1S/C(=C\c2cn(CC)c3ccccc23)C(=O)N1CC	-3	4	103	-3	x	x
O=C(N=Nc1c(O)[nH]c2ccc(F)cc12)c1ccc(NS(=O)(=O)c2cccs2)cc1	-3	5	96	0	x	x
CCOC(CNC(=O)Cn1nc(C)c2ccccc21)OCC	0	0	102	-2	x	x
O=C(O)c1ccc(NS(=O)(=O)c2cccc(C(=O)Nc3ccccc3[N+](=O)[O-])c2)cc1	8	7	97	-2	x	x
O=C(NCC1CCCO1)c1sc(=S)n2c1[nH]c(=O)c1ccc(C(=O)N3CCCCC3)cc12 (stereo unspecified)	-5	81*	102	-2	84*	40*
O=C(O)CC(NC(=O)C1c2ccccc2Oc2ccccc21)c1ccc(OC2CCCC2)cc1 (stereo unspecified)	-2	50*	96	-1	48*	12*
Cc1ccc(F)c(S(=O)(=O)NC(=O)C2(C)CCN2C(=O)C2(c3ccc(Cl)cc3)CCC2)c1 (stereo unspecified)	13	36*	97	-2	63*	24*
Cc1ccc(S(=O)(=O)N2[C@@H](c3ccc(Cl)cc3)C(C(=O)O)=CC[C@H]2c2ccc(C(C)C)cc2)cc1	-3	83*	95	-1	89*	61*
O=C(N/N=C/c1ccccc1C(=O)O)c1cc(-c2ccc3c4c(cccc24)CC3)n[nH]1	2	58*	98	-2	62*	24*
Cc1cc(N)n(-c2ccc(C)c(C)c2)n1	-2	-2	98	0	x	x
CC(=O)Nc1ccc(NC(=O)COc2cccc3ccccc23)cc1	-3	4	100	-1	x	x
COCCN(Cc1ccccc1)C(=O)c1c(C)nn(-c2ccccc2)c1C	-1	-7	99	0	x	x
